Screening results as filed in PubChem BioAssay.
Hits are enriched below; roughly 2% of the tested compounds scored in any of these assays.
TDP-43 yeast inh – qHTS of TDP-43 Inhibitors. TDP-43 expressing yeast growth rescue, BacTiter-Glo, 24 h. Potency, µM (highest dose often 46.1 µM), inactives show top-dose growth rescue (activation), usual class: activators. 1.8% of 410,000 active; further: % of control where 0% means no effect; nearly all actives have a fitted effect of over 50% in size
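Luminescence from BacTiter-Glo reports growth of TDP-43-expressing yeast after 24 hr at 30 deg C with compound. Cells were raffinose-pregrown to mid-log, then seeded in galactose medium at OD600=0.02.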
MBNL1-CUG inh – qHTS Assay for Inhibitors of MBNL1-poly(CUG) RNA binding; Muscleblind-like protein 1 (Homo sapiens), Q9NR56; TR-FRET MBNL1-His/biotin-(CUG)12 binding, 665/545 ratio; Potency, µM (top dose mostly 57.5 µM), without a hit: top-dose activity change, negative = inhibition, actives largely listed as inhibitors; 0.036% of 280,000 active; AID 2675, 2010; active means well fitted inhibition curve with a large enough effect in the signal ratio, with a control signal flat, not every such curve was filed as active; inconclusive means small, poorly fitted or top-dose-only effect, or effect the other way, or a change in a side signal; inactive means no such curve, though single readings can be large or run the other way; the % refers to the signal ratio; further: on the % scale 0 is the no-effect control and ±100 the full control effect
Target sequence (Q9NR56 whole entry, looked up): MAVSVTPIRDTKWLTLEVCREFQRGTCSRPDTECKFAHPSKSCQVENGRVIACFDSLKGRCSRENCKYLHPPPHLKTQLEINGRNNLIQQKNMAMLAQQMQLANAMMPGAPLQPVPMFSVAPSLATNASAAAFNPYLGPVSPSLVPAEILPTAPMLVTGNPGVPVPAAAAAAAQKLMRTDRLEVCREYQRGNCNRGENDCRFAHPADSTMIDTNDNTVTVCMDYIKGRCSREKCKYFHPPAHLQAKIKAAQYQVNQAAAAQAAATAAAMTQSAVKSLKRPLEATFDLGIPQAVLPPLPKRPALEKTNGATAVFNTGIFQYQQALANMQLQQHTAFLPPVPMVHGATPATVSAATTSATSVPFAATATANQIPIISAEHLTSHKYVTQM
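Compound titration spanned 92 nM–58 uM against the MBNL1-His/biotin-(CUG)12 complex. After 60 min at room temperature with 5 nM streptavidin-XL665 and 0.055 ng/ul terbium anti-His, ratiometric 665/545 nm emission (Ex 340 nm) normalized to controls.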
FUS yeast rescue – qHTS for Suppressors of FUS Proteinopathy: Primary screen using FUS-linked yeast assay. 0.24% of 390,000 active. AID 1347120, 2019. Potency, µM (doses to about 76.6 µM), most hits filed as activators. S. cerevisiae FUS-expressing, growth rescue, OD600, 24 h;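 further: plate controls were DMSO vehicle for no effect and reference control for full effect; nearly all actives have a fitted effect of over 55% in size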
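Restored growth of FUS-toxic S. cerevisiae, read as 600 nm absorbance after 24 h at 30C in galactose medium (starting OD 0.005). Controls CP55940 and DMSO.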
aSyn yeast inh – qHTS of alpha-syn Inhibitors; 0.14% of 370,000 active; Yeast expressing alpha-synuclein, growth rescue, BacTiter-Glo, 24 h; AID 652106, 2013; Potency, µM (titrated, usually from 46.1 µM), for inactives: at the top dose growth rescue (activation), most hits filed as activators; further: % of control where 0% means no effect; nearly all actives have a fitted effect of over 65% in size
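Galactose-induced alpha-syn yeast (OD600=0.02, raffinose-pregrown) + pinned cpd, 24 hr, 30 deg C; growth by BacTiter-Glo luminescence. Growth restoration scores as activation.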
Abeta rescue – qHTS for compounds that reverse cellular toxicity of Amyloid beta (A-beta) peptide in yeast: Primary Screen. yeast expressing A-beta42, growth rescue, OD600, 48 h; response scale: 0% DMSO, 100% iron-clioquinol control. Potency, µM (series often up to 46.1 µM), usual class: activators. 0.063% of 410,000 active; further: nearly all actives have a fitted effect of over 55% in size
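Yeast growth medium received pinned compounds, then yeast cells expressing toxic A-beta were added; plates incubated at 30 C for 48 hr. Growth read as absorbance at 600 nm, normalized to DMSO and equimolar FeCl3 plus clioquinol controls.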
Glioma ERSR ind – qHTS for Inducers of the Endoplasmic Reticulum Stress Response (ERSR) in Human Glioma: qHTS; U87-MG GRP78 promoter luciferase reporter, 16 h; Potency, µM, for inactives: at the highest dose activation, most hits filed as activators; 0.02% of 420,000 active; further: series mostly up to about 76 µM; % of control where 0% means no effect; nearly all actives have a fitted effect of over 35% in size
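Stably transfected U87-MG glioma cells carrying a GRP78-based luciferase sensor; 16 h compound incubation. Luminescence end-point read 10 min after Bright-Glo addition at room temperature.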
Numbers without * were called inactive; i = inactive; ? = inconclusive; · = no result shown. Unless noted, the call rests on the fitted dose curve; in most records, active means well fitted curve in the direction sought with a large enough effect; inconclusive means small, poorly fitted or top-dose-only effect, or another doubt; inactive means no such curve, though single readings can be large; an effect the other way counts as inactive or inconclusive. Potency means the concentration at half of the fitted maximal effect.

SMILES	TDP-43 yeast inh	MBNL1-CUG inh	FUS yeast rescue	aSyn yeast inh	Abeta rescue	Glioma ERSR ind
Cc1ccc(F)cc1NC(=O)c1c(-c2ccccc2)noc1C	20µM*	-1.8%	i	0.2%	i	-1.3%
O=C(Cn1cc(SCc2ccc(C(F)(F)F)cc2)c2ccccc21)N1CCCC1	35.5µM*	·	?	·	i	9.9%
CCC(=O)c1ccc(OCc2ccccc2)c(OC)c1	11.2µM*	·	i	10.0%	i	6.7%
CCc1cccc(NC(=O)CCCCCC2NC(=O)NC2C)c1 (configuration not stated)	7.8%	0.1µM*	i	4.5%	i	-1.9%
COCc1c(C(=O)N2CCCCC2c2cccnc2)cnn1-c1ncc2c(n1)-c1ccccc1CCC2 (configuration not stated)	·	·	·	·	·	-0.7%
Cc1nc(NCCc2ccccc2)c2oc3ccccc3c2n1	11.2µM*	-1.3%	i	-16.0%	i	0.6%
Cc1cc(NC(=O)CSc2cc(Cl)ccc2Cl)n(-c2ccccc2)n1	12.6µM*	-25.7%	i	15.8%	i	-5.8%
CCOC(=O)c1csc(NC(=O)C2CCCN(S(=O)(=O)c3ccccc3[N+](=O)[O-])C2)n1 (configuration not stated)	·	·	i	·	·	·
O=S(=O)(NCc1ccccc1)c1ccc(-c2cnc(C3CC3)o2)cc1	5.0%	-5.7%	i	3.5%	i	-4.6%
Cn1c(-c2ccncc2)nc2cc(C(=O)N3CCCC3c3nccs3)cc(NC(=O)C3CCC3)c21 (configuration not stated)	·	·	·	·	·	-4.9%
C1=C(c2ccccc2)Nc2ncnn2C1c1ccccc1 (configuration not stated)	20µM*	·	i	-2.5%	i	-3.4%
CC(C)C[C@H]1COc2cccc(N3CCCC3)c2S(=O)(=O)N1C	·	·	i	·	·	·
O=C(c1cccc(F)c1)N1CCN(c2cccc(C(F)(F)F)c2)CC1	14.1µM*	-5.8%	i	12.3%	i	-3.9%
Cc1ccc(NC(=O)c2nc[nH]c2C(=O)N[C@@H](C)c2ccccc2)cc1	?	-19.1%	i	8.2%	?	-2.3%
CC(C)N(Cc1ccccc1)C(=S)NC(=O)C1(C)CC1(Cl)Cl (configuration not stated)	35.5µM*	-2.3%	i	0.3%	?	-6.8%
CC[C@H]1C=C[C@@H](C(=O)NS(=O)(=O)c2ccc(C)cc2)N(C(C)=O)C1	·	·	i	·	·	·
C=C1C(=O)[C@]23C[C@H]1CC[C@H]2[C@]1(C)[C@@H](OC(C)=O)CC[C@@](C)(C(=O)O)[C@H]1C[C@@H]3O	11.2µM*	·	i	?	i	-12.8%
Cc1ccc(S(=O)(=O)N2CCN(c3nc(-n4ccnc4)nc4ccccc34)CC2)cc1	·	·	·	2µM*	·	·
Cc1cc(NS(=O)(=O)c2ccc(CC(C)C)cc2)no1	17.8µM*	2.9%	i	1.9%	i	3.4%
c1ccc(Oc2c3ccccc3nc3ccccc23)cc1	0.0%	11.8%	i	-3.6%	i	12.6%
Cc1cccc(NC(=O)Nc2c(-c3ccc(C(F)(F)F)cc3)nc3ncccn23)c1	·	·	i	·	·	·
O=C(CNc1cccc(Cl)c1)NNC(=S)NCc1ccccc1	-13.6%	2.0%	i	-4.2%	i	-5.4%
COc1ccc(C2=CC(=O)CC(c3ccc(OC)cc3)C2)cc1 (configuration not stated)	25.1µM*	?	i	13.8%	i	7.9%
O=C(Cc1nc2ccccc2[nH]1)N1CCC(n2c(C3CCC3)nc3cccnc32)CC1	·	·	·	·	·	-6.5%
Cc1cc2c(c(-c3nc4ccccc4s3)c1)OC(CNC(=O)CCc1cccnc1)C2 (configuration not stated)	·	·	·	·	·	-1.9%
SMILES	TDP-43 yeast inh	MBNL1-CUG inh	FUS yeast rescue	aSyn yeast inh	Abeta rescue	Glioma ERSR ind
Cc1cc2ncn(-c3nnnn3-c3ccccc3)c2cc1C	17.8µM*	10.0%	i	0.6%	i	-3.1%
COc1ccc(CNC2CCCc3ccccc32)c(OC)c1 (configuration not stated)	-8.4%	6.0%	i	-1.1%	i	-2.7%
O=C(Nc1ccc(Cl)cc1Cl)[C@@H]1CC=C[C@@H]2CCN(Cc3ccccc3)C(=O)[C@@H]21	·	·	·	·	·	-2.6%
O=C(c1ccccc1F)N(Cc1cc2cc3c(cc2nc1N1CCOCC1)CCC3)CC1CCCO1 (configuration not stated)	·	·	·	·	·	-2.2%
Cc1cc(OCC(=O)N(C)Cc2ccccc2)ccc1Cl	11.2µM*	0.3%	i	3.9%	i	-3.5%
Nc1nc(N)c2[nH]c(-c3ccccc3)nc2n1	12.6µM*	-1.3%	i	-11.5%	i	-0.4%
COc1cc(OC)c(CN2CCOc3ccc(CN4CCC(O)CC4)cc3C2)c(OC)c1	·	·	·	·	·	-6.7%
Clc1ccc(-c2cc3ccccc3[nH]2)cc1	10µM*	13.7%	i	-31.0%	i	7.8%
COc1ccc(S(=O)(=O)Nc2cccc3c2O[C@H](CN(C)S(=O)(=O)c2ccccc2)[C@@H](C)CN([C@H](C)CO)C3=O)cc1	8.4%	·	15.8µM*	-2.1%	i	-3.3%
COc1cccc(C(O)c2nc(-c3cccc(F)c3)cs2)c1 (configuration not stated)	22.4µM*	·	i	16.5%	i	2.3%
CCOC(=O)N1C(=O)C[C@](Sc2ccc(OC)cc2)(C(=O)N2CCN(c3ncccn3)CC2)[C@H]1c1ccc(OC)cc1	·	·	i	·	·	·
COC(=O)C12C=C3CC(C)=C3C(=O)N1Cc1[nH]c3ccccc3c1C2 (configuration not stated)	·	·	i	·	·	·
COc1ccccc1CNC(=O)C(=O)NCC(c1cccs1)S(=O)(=O)c1ccc(F)cc1 (configuration not stated)	6.6%	·	28.2µM*	·	i	-1.3%
CCc1ccc2nc(N(Cc3cccnc3)C(=O)Cc3ccccc3)sc2c1	28.2µM*	·	i	·	i	-3.8%
COc1cccc(C(=O)NNC(=O)c2ccc3ccccc3c2)c1	-14.8%	·	i	-11.7%	i	2.4%
Cc1cnc2ccc(I)cc2c1/C=C/c1ccc(N(C)C)cc1	·	·	·	?	·	-4.7%
CC(C)(C)OC(=O)NCc1ccc(NC(=O)c2nc[nH]c2C(=O)NCCCNC(=O)c2[nH]cnc2C(=O)Nc2ccc(CNC(=O)OC(C)(C)C)cc2)cc1	9.0%	·	i	4.3%	i	-3.9%
O=C(OC1CCOC1=O)c1cc(-c2ccc(Br)cc2)nc2ccccc12 (configuration not stated)	21.0%	11.1%	i	-2.1%	i	-1.1%
COc1ccc(/C=N/NC(=O)c2ccn[nH]2)cc1CSc1ccccn1	11.1%	?	i	0.9%	·	0.7%
